The panel holds about 83,000 compounds, 20% with a hit somewhere; the sample as a whole holds those more often.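 For each line, cells grew in 96-well plates with the test compound present at a single concentration for 48 hours.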 Activity calls are given as the source filed them.

The test concerns A498 renal. The test can be described thus: NCI-60 one-dose screen, 48 h (100 = growth as untreated, 0 = no growth, -100 = all killed). To be noted: 10 µM unless noted. How it is done: Growth inhibition of the A498 human tumor cell line is measured as a screen for anti-cancer activity. Cells are grown in 96 well plates and exposed to the test compound for 48 hours. Compounds are tested at a single concentration, which is 10^-5 M for most compounds. The reported endpoint is percent growth (GI% or GIPRCNT), where numbers from 0 - 100% represent growth inhibition, and numbers from -100% - 0 represent cell death. For example, a value of 40 represents 60% growth inhibition. A value of 0 means no net growth occurred over the course of the experiment. A value of -40 indicates 40% of cells at the beginning of the experiment died by the end of the experiment. A value of -100 means all cells are dead at the end of the experiment.
NCI-60 Human Tumor Cell Lines Screen was performed using the standard one-dose NCI protocol, which is described in more detail at https://dtp.cancer.gov/discovery_development/nci-60/default.htm.
Compounds with GIPRCNT values below 10 were considered active. Activity score was based on GIPRCNT using the following formula: […]
Score is 0 for GIPRCNT values of 100 or above, 50 for GIPRCNT values of 0, and 100 for GIPRCNT values of -100.
Consider `Cn1c2ccc(Br)cc2c2c3c(c4c5cc(F)ccc5oc4c21)C(=O)N(O)C3=O`, for which the growth was 94.2% (inactive).
Next, `COc1ccc(N)cc1C(=O)Nc1cccc(-c2cc(=O)c3c(OC)c(OC)c(OC)cc3o2)c1`: 63.1% (inactive).
Next, `O=C(Cn1cc(CN2C(=O)c3ccc([N+](=O)[O-])cc3C2=O)nn1)Nc1ccc(F)cc1Cl`: 85.8% (inactive).
For the molecule `O=c1cc(-c2ccccc2)nc2sc(-c3c[nH]c4ccc(F)cc34)nn12`, the growth is 88.8% (inactive).
With `O=c1c2c(O)cccc2oc2c3c(cc(O)c12)O[C@H]1OC=C[C@@H]31`, the growth is 89.1% (inactive).
For the molecule `O=C(/C=C/Nc1ccc(S(=O)(=O)O)cc1)c1ccc(F)cc1`, the growth is 93% (inactive).
Regarding `Nc1nc(N)c2c(n1)NC(c1ccccc1)CC(c1ccc(Nc3nc(NCCO)nc(Nc4ccc(Cl)cc4)n3)cc1)=N2` (stereo not given), the growth is 71.3% (inactive).
As for `CS(=O)c1nccc(-c2c(-c3ccc(F)c(OCc4ccccc4)c3)nc3sccn23)n1` (stereo not given), the figure is 94.2% (inactive).
As for `Oc1ccccc1-c1nnc(SCc2ccc(O)c3ncccc23)n1-c1ccccc1`, the figure is -6.54% (active); as for `O=C(Nc1cc(F)cc2cccnc12)c1cnc(N2CCOCC2)cn1`, 86.6% (inactive); as for `C#CCOc1ccc(/C=N/Nc2nc(-c3cc(Cl)ccc3Cl)cs2)cc1`, 83.6% (inactive).
Next, `O=C(/C=C/c1cn(-c2ccccc2)nc1-c1ccc(Cl)cc1)c1cc2ccccc2oc1=O`: 111% (inactive); `NS(=O)(=O)Oc1ccc2nc(Nc3ccc(F)c(F)c3)ccc2c1`: 74.5% (inactive); `Oc1ccc(CSc2nnc(-c3ccc(Br)cc3)n2-c2ccccc2)c2cccnc12`: 63.8% (inactive).
For the molecule `N#Cc1ccc(S(=O)(=O)Nc2ccc(-c3cnc(N)[nH]3)cc2)cc1`, the growth was 101% (inactive).
Regarding `O=C1c2c(c3c4cccnc4[nH]c3c3ccc4ccccc4c23)C(=O)N1CCN1CCOCC1`, the growth is 69% (inactive).
As for `C#C[C@]1(O)CC[C@H]2[C@@H]3CC=C4c5sc(-c6cccc(F)c6)nc5CC[C@]4(C)[C@H]3CC[C@@]21C`, the figure is 101% (inactive); as for `C#CCOc1ccccc1C(Nc1ccccc1)c1nnnn1C1CCCCC1` (stereo not given), 104% (inactive); as for `Cc1cc(=O)n2nc(-c3c[nH]c4ccccc34)sc2n1`, 95.1% (inactive).
As for `CCOC(=O)c1nn(-c2ccccc2)c(=O)c2c(N)c(C#N)c(-c3cccs3)cc12`, the figure is 102% (inactive); as for `COc1cc2c3c(n(CCCNC4CCC4)c(=O)c2cc1OC)-c1cc2c(cc1C3=O)OCO2`, 74.4% (inactive); as for `C#C[C@]1(O)CC[C@H]2[C@@H]3CC=C4c5sc(Nc6ccc(OC)nc6)nc5CC[C@]4(C)[C@H]3CC[C@@]21C`, 25.9% (inactive).
Next, `COc1ccc(N2C(=O)c3cc(OC)c(OC)cc3NC2SCc2ccccc2)cc1` (stereo not given): 107% (inactive); `O=C(NCCCNc1cc(-c2cn(-c3ccccc3)nc2-c2cccc(O)c2)ccn1)Nc1cc(C(F)(F)F)cc(C(F)(F)F)c1`: 71.4% (inactive); `COc1cnc2c(c1)C(=O)c1c-2n(CCCn2ccnc2)c(=O)c2cc(OC)c(OC)cc12`: 17.8% (inactive).
`CCCC(=O)NC(c1cccnc1)c1ccc2c(C)ccnc2c1O` (stereo not given): the growth is 37.8% (inactive).
Next, `N#Cc1c(NC(=O)c2ccccc2C(F)(F)F)sc2c1CCC(=O)C2`: 81.8% (inactive); `Nc1c(C(=O)c2ccccc2)sc2nc(-c3cnccn3)cc(-c3cccs3)c12`: 106% (inactive).
As for `Oc1ccc(CSc2nnc(-c3ccc(Br)cc3)o2)c2cccnc12`, the figure is 74.5% (inactive).
Next, `CS(=O)(=O)c1nccc(-c2c(-c3ccc(F)c(OCc4ccc(F)cc4)c3)nc3sccn23)n1`: 76.6% (inactive).
In the case of `O=C(/C=C1\C=CN(CCCCF)c2ccccc21)n1ccc2ccccc21`, the growth was 135% (inactive).
Turning to `COc1ccc([C@@H]2[C@@H](O)C(=O)N2c2cc(OC)c(OC)c(OC)c2)cc1Cl`, the growth was -16.9% (active).
As for `Oc1ccc(CSc2nnc(-c3ccc(Oc4ccccc4)cc3)n2-c2ccccc2)c2cccnc12`, the growth was 35.2% (inactive).
For the molecule `O=C(CCCCCCN1CC(=O)N2[C@@H](c3cccc(Br)c3)c3[nH]c4ccccc4c3C[C@H]2C1=O)NO`, the growth is 49.4% (inactive).
As for `Cc1ccc(NC(=O)c2cc(/C=C/C(=O)NO)cc(C(F)(F)F)c2)cc1Nc1nccc(-c2cccnc2)n1`, the figure is -46.9% (active); as for `COCCC[C@H]1O[C@@](O)([C@H](C)[C@@H]2CC(OC)C(O)/C=C(C)/C=C(C)/C=C(\C)C(OC3O[C@@H](C)[C@H](O)C(O)[C@@H]3O)C(C)/C=C(C)/C=C(OC)/C=C(\C)C(=O)O2)C(OC)C(O)[C@]1(C)O[C@H]1C[C@@H](O)[C@H](O[C@H]2C[C@](C)(O)[C@H](O)C(C)O2)C(C)O1` (stereo not given in full), 56% (inactive); as for `O=C(c1cccc(F)c1)n1ccc2cc(NC(=S)Nc3cccnc3)ccc21`, 92.4% (inactive).
Take `O=C1/C(=C/c2ccc([N+](=O)[O-])cc2)SC(=Nc2ccccc2)N1Nc1ccccc1`: the growth was 28.2% (inactive).
Turning to `NS(=O)(=O)c1ccc(Nc2nc(N/N=C/c3ccc([N+](=O)[O-])cc3)nc(Nc3ccccc3)n2)cc1`, the growth was 18.5% (inactive).
On to `Oc1ccc(CSc2nnc(-c3ccc(Cl)cc3)o2)c2cccnc12`, for which the growth is 75.5% (inactive).

For the origin of these results see PubChem BioAssay (NCI).
